What all share (test): glycan array binding signal (z-score within array); higher = stronger binding
What all share (conditions): glycan notation: IUPAC condensed, linker removed

Assay [1] has as its target Fuc(a1-2)Gal(b1-3)GlcNAc(b1-3)[Gal(b1-4)[Fuc(a1-3)]GlcNAc(b1-6)]Gal(b1-4)Glc. The essentials:
(§1)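 Glycan array binding is given as a within-array Z-score, which can be read as non-binding when negative. The arrays, 3228 of them, came from the Consortium for Functional Glycomics database and were retained only where the protein sequence was available. Z-scores were averaged across arrays of the same protein sequence at different concentrations or buffers and across linkers.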

Assay [2] has as its target Fuc(a1-2)Gal6S(b1-4)GlcNAc. The essentials: as §1
The next assay addresses Fuc(a1-2)[Gal(a1-3)]Gal. The essentials:
as §1

The target in assay [3] is Fuc(a1-2)[Gal(a1-3)]Gal(b1-3)GlcNAc. The essentials:
as §1

For assay [4], the target named is Fuc(a1-3)[Gal(b1-4)]GlcNAc(b1-2)Man(a1-3)[Fuc(a1-3)[Gal(b1-4)]GlcNAc(b1-2)Man(a1-6)]Man(b1-4)GlcNAc(b1-4)GlcNAc. The essentials: as §1
For assay [5], the target named is Fuc(a1-3)[Gal(b1-4)]GlcNAc(b1-3)Gal(b1-3)[Fuc(a1-4)]GlcNAc. The essentials: as §1
In a further assay the target is Gal(b1-2)Gal. The essentials: as §1
Assay [6] deals with Gal(b1-4)GlcNAc(b1-2)Man(a1-6)[Man(a1-3)]Man(b1-4)GlcNAc(b1-4)GlcNAc. The essentials:
as §1

Assay [7] has as its target Gal(b1-4)GlcNAc(b1-3)Gal(b1-4)Glc. The essentials:
as §1

For the next assay, the target named is Gal3S(b1-4)GlcNAc. The essentials:
as §1

For a further assay, the target named is Gal3S6S(b1-4)GlcNAc. The essentials: as §1
Another assay addresses GalNAc(a1-3)Gal. The essentials: as §1
The target in assay [8] is GlcNAc(a1-4)Gal(b1-4)GalNAc. The essentials:
as §1

In assay [9] the target is GlcNAc(a1-4)Gal(b1-4)GlcNAc(b1-3)Gal(b1-4)[Fuc(a1-3)]GlcNAc(b1-3)Gal(b1-4)[Fuc(a1-3)]GlcNAc. The essentials:
as §1

Assay [10] addresses GlcNAc(b1-3)Gal(b1-4)GlcNAc. The essentials:
as §1

Another assay has as its target GlcNAc(b1-3)Man. The essentials: as §1
The target in assay [11] is Man(a1-2)Man(a1-2)Man(a1-6)[Man(a1-3)]Man. The essentials:
as §1

Another assay has as its target Man(a1-2)Man(a1-3)Man. The essentials:
as §1

Assay [12] concerns the target Neu5Ac(a2-3)Gal(b1-3)GalNAc6S. The essentials:
as §1

The target of assay [13] is Neu5Ac(a2-3)Gal(b1-4)GlcNAc(b1-3)Gal(b1-4)GlcNAc(b1-3)Gal(b1-4)GlcNAc. The essentials:
as §1

Assay [14] addresses Neu5Ac(a2-6)GlcNAc(b1-4)GlcNAc(b1-4)GlcNAc. The essentials: as §1
Assay [15] deals with Neu5Ac9Ac(a2-3)Gal(b1-4)GlcNAc. The essentials: as §1
Assay [16] deals with Neu5Gc(a2-3)Gal(b1-3)GlcNAc. The essentials: as §1

Many of the other results were omitted from the sample, so the strongest signals are more common in it than they were.

B1: DETC sTCR (Mus musculus) (protein)
chain: LDVYLEPVAKTFTVVAGDPASFYCTVTGGDMKNYHMSWYKKNGTNALFLVYKLNSNSTDGGKSNLKGKINISKNQFILDIQKATMKDAGTYYCGSDIGGSSWDTRQMFFGTGIELFVEPKSQPPAKPSVFIMKNGTNVACLVKDFYPKEVTISLRSSKKIVEFDPAIVISPSGKYSAVKLGQYGDSNSVTCSVQHNSETVHSTDFEPYANSFNNEKLPEPENDTQISEPCSSADLVPRGSTTAPSAQLKKKLQALKKKNAQLKWKLQALKKKLAQHHHHHHDSWISQDQLSFTRRPNKTVHISCKLSGVPLHNTIVHWYQLKEGEPLRRIFYGSVKTYKQDKSHSRLEIDEKDDGTFYLIINNVVTSDEATYYCACWDSSGFHKVFAEGTKLIVIPSDKRLDADISPKPTIFLPSVAETNLHKTGTYLCLLEKFFPDVIRVYWKEKDGNTILDSQEGDTLKTNDTYMKFSWLTVPERAMGKEHRCIVKHENNKGGADQEIFFPSIKKVAVSTKPTTCSSADLVPRGSTTAPSAQLEKELQALEKENAQLEWELQALEKELAQLNDIFEAQKIEW
Consider B1, for which the “glycan array binding signal (z-score)” value is -0.448 in assay [1]; 2.96 in assay [2]; 0.343 in the assay with Fuc(a1-2)[Gal(a1-3)]Gal; -0.572 in assay [3]; -0.52 in assay [4]; -0.531 in [5]. Also, the “glycan array binding signal (z-score)” value in the assay with Gal(b1-2)Gal was -0.101; in [6] it was 6.38; in [7], -0.495; with Gal3S(b1-4)GlcNAc, 2.74; in the assay with Gal3S6S(b1-4)GlcNAc it was -0.25; with GalNAc(a1-3)Gal it was -0.71. Besides, the “glycan array binding signal (z-score)” value in assay [8] was 3.96; in assay [9], 5.91; in [10] it was -0.215; with GlcNAc(b1-3)Man it was -0.035; in assay [11], 0.993; with Man(a1-2)Man(a1-3)Man, -0.043. The “glycan array binding signal (z-score)” value in assay [12] was 1.09; in assay [13] it was -0.518; in assay [14] it was 5.83; in assay [15], 0.262; in assay [16], -0.599.
